Screening data deposited in PubChem BioAssay by Broad Institute.
miR122 inh = miR-122 Renilla sensor signal increase in Huh7, primary screen, miR-122 inhibitor project, cell-based, single point, plate reader; Huh7 miR-122 Renilla luciferase sensor, 48 h; neutral wells = 0, positive control = 100; activation (reporter increase), % at 12.5 µM; 340,000 tested, 0.3% active; AID 602342, 2012;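 active = mean replicate activation score at least 90 and every replicate individually at or above 90; inconclusive = only one of the two criteria met; inactive = neither criterion met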;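 note: higher luciferase means less miR-122 activity so hits act as miR-122 inhibitors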
esBAF inh = Bmi1 luciferase reporter increase in mESCs, primary screen, esBAF inhibitor project, mouse ES cells, Bmi1 luciferase knock-in, single point | 24 h; 100% = twice the neutral-well signal | reporter increase, % at 12.5 µM | 350,000 tested, 2% active; in the data active = activation above about 40%; inconclusive = no clear call, values can overlap the other calls;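 note: 0% = median of the plate's neutral control wells and 100% = double that signal; a rise in the Bmi1 reporter signal indicates esBAF inhibition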
Wnt bcat act = Wnt/beta-catenin pathway activators, primary screen, cell-based, plate reader, single point; Wnt/beta-catenin reporter cell assay, activator; 300,000 tested, 1.2% active; activation, % at 9.35 µM; in the data active = activation above about 30%, passing the limit was not always enough; inconclusive = no clear call, values can overlap the other calls;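 note: 0% = neutral control wells and 100% = positive control wells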
HIV Env fusion = inhibitors of HIV-1 Env-driven cell-cell fusion, primary screen, HeLa-JRFL effector, CEM21 target cells, luciferase. inhibition, % at 12.3 µM. 360,000 tested, 1.1% active;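 active = mean replicate inhibition score of at least 50 and every replicate individually at or above 50; inconclusive = only one of the two criteria met; inactive = mean below 50 and not all replicates reaching 50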;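 note: 0% = plate neutral controls and 100% = maraviroc near 300 nM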
MITF TRPM1 HTS = activators of MITF-driven TRPM1 promoter reporter, primary screen, cell-based, SK-MEL-5, luciferase, single point; activation, % at 12.5 µM; SK-MEL-5 TRPM1-promoter luciferase, 24 h; % of positive control, neutral wells = 0; AID 588334, 2011; 300,000 tested, 0.75% active;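 active = mean activation of at least 80% with every replicate also reaching 80%; inconclusive = mean reaches 80% but some replicate falls short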;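 note: 0% = neutral control wells and 100% = parthenolide positive control wells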
Starred values were filed as active, the others as inactive; ? = inconclusive; . = no result shown; [ ] = dose if it differs, or a comment. This is a sample that favours compounds with a hit; in the whole collection about 3.4% have one here.

SMILES | miR122 inh | esBAF inh | Wnt bcat act | HIV Env fusion | MITF TRPM1 HTS
Cc1ccsc1C(=O)NCCc1c[nH]c2ccccc12 | . | 49.9* | 23.6 | -26.4 | 50.2
CC(C)Cc1nnc(NC(=O)CCC(=O)Nc2ccccc2)s1 | 9.9 | 0.5 | -0.5 | -5.9 | -3.7
FC(F)(F)c1cnc(N2CCN(C(=S)NCc3ccccc3)CC2)c(Cl)c1 | . | . | 1.7 | 15.1 | -6.1
C/C(=N/NC(=O)c1ccncc1)c1ccc(NC(=O)c2ccc(Cl)cc2Cl)cc1 | -6.2 | . | 23.8 | -25.4 | 87.6*
O=C(CN1C(=O)NC2(CCCCCC2)C1=O)Nc1ccccc1[N+](=O)[O-] | 158.7* | -4.3 | -2.1 | 9.7 | 5.4
Cc1ccc(S(=O)(=O)NCC[C@@H]2CC[C@@H](NC(=O)c3ccccn3)[C@@H](CO)O2)cc1 | . | -1.4 | . | -2.6[16.7 µM] | .
COC(=O)c1c(NC(=O)CN2CCOCC2)sc2c1CCC(C)C2 (stereo unspecified) | 3.0 | 61.6* | . | . | ?
CCCC#Cc1ccc2c(c1)O[C@H](CN(C)Cc1ccncc1)[C@H](C)CN([C@@H](C)CO)S2(=O)=O | 8.6[16.7 µM] | -3.4 | . | 31.2[16.7 µM] | .
CCOc1cc(CNCc2ccncc2)cc(Br)c1OCc1ccc(F)cc1 | -11.2 | 6.5 | -3.1 | 62.9* | -2.9
O=C(CCC1CCCCC1)Nc1ccccc1-c1ccccc1 | -3.1 | -2.4 | -5.3 | -145.1 | -4.8
COc1ccc(NC(=O)Nc2ccc3c(c2)[C@H]2C[C@@H](CC(=O)O)O[C@@H](CO)[C@H]2O3)cc1 | 1.4[16.7 µM] | -4.5 | . | 12.6[16.7 µM] | .
CCS(=O)(=O)c1ccc2oc(Nc3ccccc3C)nc2c1 | . | 54.7* | . | . | ?
CCc1ccccc1Nc1nc(N)nc(CSCC(=O)Nc2ccc(C)c(C)c2)n1 | -4.5 | . | 57.3* | 71.3* | -8.4
Cc1nc2cc(C(=O)O)ccc2s1 | -14.2 | 73.2* | . | -124.4 | 62.1
Cn1cc(Cl)c(-c2nc3ccccc3[nH]2)n1 | 0.8 | 17.2 | . | . | 57.3
CCc1ccc(C#CC2=CC(=O)CC(C)(C)C2)cc1 | -7.2 | 61.4* | 0.6 | . | .
COc1ccc(S(=O)(=O)Nc2ccc(C)c(S(=O)(=O)N3CCOCC3)c2)cc1[N+](=O)[O-] | 98.2* | -5.9 | -2.0 | 16.2 | 4.0
CCNc1oc(COc2cccc(C)c2)nc1C#N | -2.2 | 45.2* | . | . | 12.4
Cc1cnc(-c2nnc(N(C)C(=O)c3cccnc3)s2)cn1 | -2.4 | 7.0 | 13.6 | -56.1 | 19.8
Cc1oc(-c2ccc(-c3ccccc3)cc2)nc1CN(CCO)C(C)C | 9.1 | 59.8* | 11.6 | -253.3 | 36.0
Cc1cccc([C@@H]2[C@@H]3C(=O)N(Cc4ccccc4)C(=O)[C@@H]3[C@]3(Cc4ccccc4)C(=O)N(c4cccc(Cl)c4)C(=O)N23)c1 | . | 4.1 | -2.8 | -206.1 | -5.4
C[C@H]1CN([C@@H](C)CO)C(=O)Cc2cc(NS(=O)(=O)c3cccs3)ccc2O[C@@H]1CN(C)Cc1ccc2c(c1)OCO2 | -2.0[16.7 µM] | -1.8 | . | 5.0[16.7 µM] | .
Cc1ccc(S(=O)(=O)Nc2ccc3c(c2)C(=O)N([C@H](C)CO)C[C@@H](C)[C@H](CN(C)S(=O)(=O)c2ccc(F)cc2)O3)cc1 | 6.2[16.7 µM] | 2.3 | . | 59.7*[16.7 µM] | .
CC(C)CC#Cc1cnc2c(c1)C(=O)N([C@@H](C)CO)C[C@H](C)[C@@H](CN(C)C(=O)Nc1ccccc1F)O2 | -19.2[16.7 µM] | -1.1 | . | -0.6[16.7 µM] | .
COCCN=C1Sc2nc3ccc(C)cc3cc2CN1Cc1ccco1 | -6.3 | 53.7* | -3.4 | -21.1 | 23.6
SMILES | miR122 inh | esBAF inh | Wnt bcat act | HIV Env fusion | MITF TRPM1 HTS
Cc1ccc(NC(=O)Nc2nnc(Cc3ccc([N+](=O)[O-])cc3)s2)cc1 | -2.6 | . | 8.5 | . | 57.1
O=C(CCNS(=O)(=O)c1ccccc1)N1CCCCCCC1 | . | . | 8.3 | 65.7* | 13.9
COc1ccccc1C(=O)OCCc1ccccc1 | . | 78.4* | -2.4 | -35.7 | 141.2*
COc1ccc(NC(=O)c2cc(OC)c(OC)c(OC)c2Br)cc1OC | 2.7 | . | . | -22.1 | 0.6
COC(=O)c1ccc(CN2C(=O)NC3(CCC(C)CC3)C2=O)cc1 (stereo unspecified) | -4.1 | 43.9* | 5.0 | -46.0 | 47.8
CC(C)(C)Nc1nc(-c2ccc3c(c2)CCN3C(=O)C2CC2)cs1 | . | 94.6* | ? | -93.8 | .
O=C1C(C=NCCCn2ccnc2)=C(O)c2ccccc21 | 7.1 | 52.9* | -2.8 | 14.3 | -5.2
COc1ccc(S(=O)(=O)N(C)C[C@@H]2Oc3ccc(NS(=O)(=O)c4ccc(C)cc4)cc3CC(=O)N([C@H](C)CO)C[C@@H]2C)cc1 | -4.1[16.7 µM] | 1.2 | . | 28.4[16.7 µM] | .
C[C@H](CO)N1C[C@H](C)[C@H](CN(C)Cc2ccccc2)Oc2cc(C3=CCCC3)ccc2S1(=O)=O | -8.3[16.7 µM] | -2.8 | . | 45.0[16.7 µM] | .
CCCOc1ccc(C(=O)Nc2ccccc2[N+](=O)[O-])cc1 | -5.2 | 63.8* | . | . | 58.1
O=C(CCCCCn1c(=S)[nH]c2ccc(N3CCOCC3)cc2c1=O)NCc1ccc(Cl)cc1 | -5.7 | -2.6 | -8.1 | -0.2 | -16.1
C[C@H]1CCCCO[C@@H](CN(C)Cc2ccc(C(=O)O)cc2)[C@@H](C)CN([C@@H](C)CO)C(=O)c2cc(NC(=O)Nc3ccc(F)cc3)ccc2O1 | 13.7[16.7 µM] | -13.5 | . | 34.4[16.7 µM] | .
Cc1ccccc1C(=O)c1cccn1CC(=O)NCc1ccccc1Cl | 0.7 | 56.7* | 8.5 | -22.8 | 57.2
CCOc1ccc(S(=O)(=O)Nc2cccc(-c3ccc(N4CCCCCC4)nn3)c2)cc1 | 14.7 | 33.9 | 5.1 | -36.9 | 36.3
CN(C)C(=O)C[C@@H]1C[C@H]2c3cc(NC(=O)CC4CC4)ccc3O[C@H]2[C@@H](CO)O1 | 0.2[16.7 µM] | -0.8 | . | -9.2[16.7 µM] | .
Fc1ccccc1Nc1nc2ccccc2o1 | -7.9 | -4.4 | 0.4 | -54.9 | 99.9*
C[C@H](CO)N1C[C@H](C)[C@H](CN(C)C(=O)c2ccncc2)OCCCC[C@H](C)Oc2ccc(NS(=O)(=O)c3ccc(F)cc3)cc2C1=O | 0.6[16.7 µM] | -0.2 | . | 6.2[16.7 µM] | .
C[C@H]1CN([C@@H](C)CO)C(=O)c2c(c3ccccc3n2C)-c2ccccc2CO[C@H]1CN(C)S(=O)(=O)c1ccc(F)cc1 | . | -9.8 | . | . | .
O=C(O)c1ccc2c(c1)C(=O)N(CCC1=CCCCC1)C2=O | -1.2 | 8.2 | . | . | 1.6
